The supplement of paper PMC10498489
Screen size: about 2,300 compounds; about 330 (14%) showed activity.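 How the source made its calls: active = median modified Z-score above 1.96; inactive = 1.96 or below.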 These entries were drawn from the full list.

System: HepG2 Srxn1-GFP reporter cells (+30 nM CDDO-Me)
Test: Srxn1-GFP intensity median modified Z-score relative to plate median; higher = stronger NRF2 / oxidative stress reporter activation, active = hit call of the paper
Settings: 10 µM; exposure time: 24h
Outline: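 Each value is the replicate median of a per-plate modified Z-score for GFP intensity in HepG2 Srxn1-GFP BAC reporter cells. The cells (20,000 per well, 96-well plates, three replicate plates) received compound at 10 μM together with an NRF2 activator at 30 nM for 24 h, in ≤0.1% DMSO. Cytoplasmic GFP was quantified per cell from confocal images of formaldehyde-fixed, Hoechst-stained cells, leaving out images with fewer than 100 cells, and scaling used 1.4826 × median absolute deviation.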

Srxn1-GFP intensity median modified Z-score, active:
O=C(Nc1ccc([N+](=O)[O-])cc1Cl)c1cc(Cl)ccc1O [euspeclibcmpd562] 2.35, COc1cc(O)c(C(=O)C=Cc2ccc(OC)c(O)c2)c(OC)c1 [euspeclibcmpd1967] 23.8, S=c1[nH]cnc2[nH]cnc12 [euspeclibcmpd183] 59.5, Oc1c(I)cc(Cl)c2cccnc12 [euspeclibcmpd705] 2.87, CCCCCCCCCCCCCCCC[N+](C)(C)C [euspeclibcmpd1124] 7.69, CN(Cc1cnc2[nH]c(=N)[nH]c(=N)c2n1)c1ccc(C(=O)NC(CCC(=O)O)C(=O)O)cc1 (stereo not given) [euspeclibcmpd190] 8.95, C[C@@H]1CC2C3CC=C4CC(=O)C=C[C@]4(C)[C@@]3(Cl)[C@@H](O)C[C@]2(C)[C@@]1(OC(=O)c1ccco1)C(=O)CCl (stereo not given in full) [euspeclibcmpd756] 2.37, Cc1nc2sccn2c(=O)c1CCN1CCC(=C(c2ccc(F)cc2)c2ccc(F)cc2)CC1 [euspeclibcmpd532] 7.86, CC(C)=CC1C(CO)C1(C)C (stereo not given) [euspeclibcmpd1789] 2.3, CC(C)n1c(C=CC(O)CC(O)CC(=O)O)c(-c2ccc(F)cc2)c2ccccc21 (stereo not drawn) [euspeclibcmpd1968] 3.35, Cc1cc(-n2c(=O)[nH]c(=O)n(C)c2=O)ccc1Oc1ccc(SC(F)(F)F)cc1 [euspeclibcmpd839] 2.22, O=C(CC(=O)c1ccccc1)c1ccccc1 [euspeclibcmpd1779] 2.2, c1ccc2c(Cc3c[nH]c4ccccc34)c[nH]c2c1 [euspeclibcmpd2024] 18.3, CC(C)c1ccc2c(c1)CCC1C(C)(C(N)=O)CCCC21C (stereo not drawn) [euspeclibcmpd1367] 15.1

Srxn1-GFP intensity median modified Z-score, inactive:
Oc1cn2c(n1)Nc1ccc(Cl)c(Cl)c1C2 [euspeclibcmpd824] -0.784, O=C(O)CCc1nc2ccccc2[nH]1 [euspeclibcmpd1271] -0.404, CC1=C(/C=C/C(C)=C/C=C/C(C)=C/C=C/C=C(C)/C=C/C=C(C)/C=C/C2=C(C)CCCC2(C)C)C(C)(C)CCC1 [euspeclibcmpd256] 1.65, NC[C@H]1O[C@H](O[C@H]2[C@H](O)[C@@H](O[C@H]3O[C@H](CO)[C@@H](O)[C@H](N)[C@H]3O)[C@H](N)C[C@@H]2N)[C@H](N)[C@@H](O)[C@@H]1O [euspeclibcmpd351] 0.19, CC(=O)OCC(=O)[C@@]1(O)[C@H](C)CC2C3CC=C4CC(=O)C=C[C@]4(C)[C@@]3(F)[C@@H](O)C[C@@]21C (stereo not given in full) [euspeclibcmpd2125] -0.395, Cc1[nH]oc(=NS(=O)(=O)c2ccc(N)cc2)c1C [euspeclibcmpd283] -0.063, Oc1ccc(O)cc1 [euspeclibcmpd672] 0.74, CCOc1cc2c(cc1/C=C/C(=O)N(C)C(C)c1ccc(-n3cncn3)cc1)OC(C)C2 (stereo not given) 0.413, Cc1cc(C)[nH]c(=NS(=O)(=O)c2ccc(N)cc2)n1 [euspeclibcmpd276] -0.664, O=C(NC(Cc1cc(=O)[nH]c2ccccc12)C(=O)O)c1ccc(Cl)cc1 (stereo not given) [euspeclibcmpd1178] 0.0863, O=S(=O)(O)c1cc(N=C=S)ccc1C=Cc1ccc(N=C=S)cc1S(=O)(=O)O [euspeclibcmpd1825] -0.132, CC1CN(c2c(F)c(N)c3c(=O)c(C(=O)O)cn(C4CC4)c3c2F)C[C@H](C)N1 (stereo not given in full) [euspeclibcmpd471] -0.142, OC[C@H]1O[C@@H](O[C@@H]2[C@@H](CO)O[C@](O)(CO)[C@H]2O)[C@H](O)[C@@H](O)[C@H]1O [euspeclibcmpd170] 0.208, N#CCSc1nnc(-c2ccc(Br)cc2)n1C1CCCCC1 1.88, COc1cc(OC)c2c(=O)c(OC)c(-c3ccccc3)oc2c1 [euspeclibcmpd1625] 1.58, O=C(Nc1ccccc1Cl)C1=NN(C2CCS(=O)(=O)C2)C(=O)CC1 (stereo not given) 1.26, O=c1c(O)cc2c(O)oc3c(=O)c(O)cc4c(O)oc1c2c43 [euspeclibcmpd1077] 0.204, CC1CC(=O)NN=C1c1ccc(NN=C(C#N)C#N)cc1 (stereo not drawn) [euspeclibcmpd481] 0.356, CC(=O)OCC(=O)C1CCC2C3CC=C4CC(=O)CC[C@]4(C)C3CC[C@]12C (stereo partly drawn) [euspeclibcmpd6] -0.444, NCCCCC(NC(CCc1ccccc1)C(=O)O)C(=O)N1CCCC1C(=O)O (stereo not given) [euspeclibcmpd423] 0.0552, N[C@@H]1[C@@H](O)[C@H](O)[C@@H](CO)O[C@H]1O [euspeclibcmpd140] 0.0216, NS(=O)(=O)c1ccc(C(=O)O)cc1 [euspeclibcmpd1180] 0.0784, Oc1c(I)cc(I)c2cccnc12 [euspeclibcmpd2015] 1.62, COc1ccc2c(c1)c(CC(=O)Nc1nccs1)c(C)n2C(=O)c1ccc(Cl)cc1 1.66, O=C(O)CCC(=O)Nc1ccc(S(=O)(=O)N=c2[nH]ccs2)cc1 [euspeclibcmpd428] 0.358, CC1OC(n2cc(F)c(=O)[nH]c2=O)C(O)C1O (stereo not drawn) [euspeclibcmpd1997] -0.334, Clc1ccc(CON=C(Cn2ccnc2)c2ccc(Cl)cc2Cl)c(Cl)c1 [euspeclibcmpd747] -0.564, Cc1cc2nc3c(=O)[nH]c(=O)nc-3n(C[C@@H](O)[C@@H](O)[C@@H](O)COP(=O)(O)O)c2cc1C [euspeclibcmpd2323] -0.0697, CCCCCCCCCCCCCCCC(=O)O[C@@H]1[C@@H](O)[C@@H](O)[C@H]([C@H](NC(=O)C2C[C@@H](CCC)CN2C)[C@H](C)Cl)O[C@@H]1SC (stereo partly drawn) [euspeclibcmpd1310] 0.0886, Oc1c(I)cc(Cl)c2cccnc12 1.31, O=C(c1ccccc1)c1ccc(Cl)cc1O 1.14, CCC(C)(C)c1ccc(CC(C)CN2C[C@@H](C)O[C@@H](C)C2)cc1 (stereo not given in full) [euspeclibcmpd489] 1.75, CCCc1nc(=N)c(C[n+]2ccccc2C)c[nH]1 [euspeclibcmpd493] -0.6, O=C(O)C(O)C(O)C(O)C(O)C(=O)O (stereo not given) [euspeclibcmpd2053] -0.466, O=c1cc(-c2ccccc2)oc2ccc(O)cc12 [euspeclibcmpd1505] 0.447, O=c1c(O)cccc2cc(O)c(O)c(O)c12 [euspeclibcmpd1723] -0.877, CC[C@H](/C=C/C(C)C1CCC2C3CC=C4CC(=O)CC[C@]4(C)C3CC[C@]12C)C(C)C (stereo partly drawn) [euspeclibcmpd1667] -0.11, CCCCOC(=O)c1ccc(N)cc1 [euspeclibcmpd342] 0.38, CN1CCC(c2c3ccccc3cc(=O)c3sccc23)CC1 [euspeclibcmpd331] 0.863, CO[C@H]1/C=C/O[C@@]2(C)Oc3c(C)c(O)c4c(O)/c(c(=CNN5CCN(C)CC5)c(O)c4c3C2=O)=N\C(=O)/C(C)=C\C=C\C(C)[C@H](O)[C@@H](C)[C@@H](O)[C@@H](C)[C@@H](OC(C)=O)[C@@H]1C (stereo not given in full) [euspeclibcmpd263] -0.401, CC(=O)O[C@H]1C[C@@H](OC(C)=O)C(C)(C)C2CC(=O)[C@]3(C)C(CC[C@@]4(C)[C@H](c5ccoc5)OC(=O)C5O[C@]543)[C@]21C (stereo not given in full) [euspeclibcmpd1589] 0.448, C[C@]12C=CC(=O)CC1=CCC1C2[C@@H](O)C[C@@]2(C)C1CC[C@]2(O)C(=O)COP(=O)(O)O (stereo not given in full) [euspeclibcmpd2287] 0.582, CC(=O)NC(CCC(C)C)C(=O)O (stereo not given) 1.23, CCN(CC)CCOC(=O)C(c1ccccc1)C1CCCCC1 (stereo not drawn) [euspeclibcmpd1055] 0.0961, CS(=O)(=O)OCCCCOS(C)(=O)=O [euspeclibcmpd40] 1.41, COC1C(O)C(O)C(O)[C@@H](O)C1O (stereo not given in full) [euspeclibcmpd1333] -0.525, CC(C)(CNC(=O)c1cccc(S(=O)(=O)N2CCNC(=O)C2)c1)N1CCOCC1 0.976, C[C@]12CCC3c4ccc(OC(=O)c5ccccc5)cc4CCC3C1CCC2=O (stereo partly drawn) [euspeclibcmpd2153] -0.646, O=c1oc2ccccc2cc1O [euspeclibcmpd2250] -0.381, Oc1cccc2[nH]ccc12 [euspeclibcmpd2031] -0.358, CC(=O)OC1C[C@@]2(C)C(C[C@@H](O)C3[C@]2(C)CC[C@H]2[C@H](C)[C@H](O)CC[C@]32C)C1=C(CCC=C(C)C)C(=O)O (stereo partly drawn) [euspeclibcmpd136] -0.739, C[C@]12CCC3c4ccc(OS(=O)(=O)O)cc4CCC3C1CCC2=O (stereo not given in full) [euspeclibcmpd707] -0.429, Cc1cc(CC(C)CC(C)(C)C)n(O)c(=O)c1 (stereo not given) [euspeclibcmpd627] 0.455, Cc1cc(-c2ccccc2)n[nH]c1=NCCN1CCOCC1 [euspeclibcmpd383] 1.08, CCC(=O)OCC(=O)C1(OC(=O)CC)C(C)CC2C3CC=C4CC(=O)C=CC4(C)C3(Cl)C(O)CC21C (stereo not given) [euspeclibcmpd31] -0.85, CCCc1nc(C)c2c(=O)[nH]c(-c3cc(S(=O)(=O)N4CCN(CC)CC4)ccc3OCC)nn12 [euspeclibcmpd760] -0.393
